In general, inhibition refers to the drop in the measured response relative to a control, in per cent. Usually remaining activity stands for the signal under treatment as a percentage of the control signal. One may read the AC50 as the concentration giving half of the maximal activity seen. A word on the IC50: it is the concentration needed to halve the response being measured.

“And” between values parts separate entries of the source, which are not always exact repeats. Equal values may be shown once. Values without a mark were called inactive. Inconclusive results are not listed. The source made the active and inactive calls.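 Rule for the calls, unless noted: active = thallium flux through the channel raised or lowered by more than 3 SD from vehicle-only wells, actives on both sides; inactive = the rest.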

The results in this text go back to PubChem BioAssay.

The target of experiment [1] is Single-stranded DNA-binding protein (Escherichia coli (strain K12)) (UniProt P0AGE0). Nature of the experiment: E. coli SSB displacement from DNA, counter-screen for HCV NS3 helicase inhibitor project, biochemical, fluorescence polarization, NIH Clinical Collection (AID 743271; in the data active = inhibition above about 28%). The note with it: stronger effect = higher value, concentration not given here. (In general: The purpose of a counterscreen is to sort out artefacts and off-target activity.)

Experiment [2] can be described thus: fluorescence interference in NS3h assay format, artefact control for HCV NS3 helicase inhibitor project, biochemical, NIH Clinical Collection (AID 743272; call rule not given here;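 note: HCV NS3 helicase with a Cy5 labelled single stranded DNA probe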). The note with it: fluorescence interference counterscreen, stronger effect = lower value.
For another experiment, the system named is F380Y/beta1. Nature of the experiment: modulators of BK channel variants, profiling panel, selectivity assay, cell-based, U2OS BacMam, thallium flux, beta subunits (AID 1259406).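 Note: initial slope of Thallos dye fluorescence rise after thallium is added; log ratio against the mean of 0.3% DMSO vehicle wells on the same plate.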 The note with it: at 30 µM.
Another experiment concerns F380Y/beta4. The experiment is described as above. The conditions noted are these: at 30 µM.
The next experiment relates to R275C/beta4. Described as above. The conditions noted are these: at 30 µM.
For a further experiment, the system named is R275C/Slo1WT/beta2. The description is as above. The conditions noted are these: at 30 µM.
Experiment [3] relates to Aerobactin synthetase IucA (Klebsiella pneumoniae). Nature of the experiment: IucA aerobactin synthetase inhibitors, biochemical, Tocris library, absorbance (AID 1345561; call rule not given here;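 note: 100% = enzyme without compound and 0% = no enzyme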). The conditions noted are these: purified IucA enzyme assay, absorbance (OD) read-out; stronger effect = lower value;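 tested at 8 µM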.
Experiment [4] can be described thus: growth inhibition of DIPG glioma cells, dose response, cell-based, SU-DIPG-XVII, MIPE5.0, CellTiter-Glo, qHTS (AID 1347060; cut-off not given, nearly all actives have AC50 up to about 26 µM;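 for AC50: cells exposed to compound for 48 hours before viability readout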). The conditions noted are these: SU-DIPG-XVII viability, CellTiter-Glo ATP luminescence.
A short description of experiment [5]: growth inhibition of DIPG glioma cells, dose response, cell-based, SU-DIPG-XIII, MIPE4.0, CellTiter-Glo, qHTS (AID 1347061; cut-off not given, nearly all actives have AC50 up to about 37 µM;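 note: cells exposed to compound for 48 hours before readout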). The conditions noted are these: SU-DIPG-XIII viability, CellTiter-Glo ATP luminescence. (Cellular ATP, detected with luciferase, serves as a proxy for viable cell number.)
Experiment [6] is described as follows: growth inhibition of DIPG glioma cells, dose response, cell-based, JHH-DIPG-1, MIPE4.0, CellTiter-Glo, qHTS (AID 1347062; cut-off not given, nearly all actives have AC50 up to about 27 µM;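 for AC50: cells exposed to compound for two days before readout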). The note with it: JHH-DIPG-1 viability, CellTiter-Glo ATP luminescence.
The nature of experiment [7]: growth inhibition of DIPG glioma cells, dose response, cell-based, SU-DIPG-IV, MIPE4.0, CellTiter-Glo, qHTS (AID 1347063; cut-off not given, nearly all actives have AC50 up to about 30 µM;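 note: compound exposure lasted 48 hours before the viability readout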). The note with it: SU-DIPG-IV viability, CellTiter-Glo ATP luminescence.
A short description of experiment [8]: SU-DIPG-VI glioma cell viability, MIPE4.0 library, CellTiter-Glo luminescence, qHTS (AID 1347066; cut-off not given, nearly all actives have AC50 up to about 30 µM;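 note: cells exposed to compound for 48 hours before readout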). The conditions noted are these: CellTiter-Glo ATP luminescence.
A short description of experiment [9]: JHH-DIPG-1 glioma cell viability, MIPE5.0 library, CellTiter-Glo luminescence, qHTS (AID 1347067; cut-off not given, nearly all actives have AC50 up to about 26 µM;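 note: cells exposed to compound for 48 hours before readout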). The conditions noted are these: JHH-DIPG-1 glioma viability, CellTiter-Glo ATP luminescence.
Experiment [10] is described as follows: SU-DIPG-XXV glioma cell viability, MIPE5.0 library, qHTS (AID 1347068; cut-off not given, nearly all actives have IC50 up to about 30 µM;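 for IC50: cells exposed to compound for 48 hours before viability readout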).
Experiment [11] relates to Neuropilin-2 / VEGF-C interaction (human). Kind of experiment: inhibitors of NRP2–VEGF-C binding, biochemical, microplate binding format, z-score (AID 743281; call rule not given here). The note with it: microplate NRP2/VEGF-C binding assay; stronger effect = lower value.
The target of experiment [12] is Calcium-activated potassium channel subunit alpha-1 (Homo sapiens) + Leucine-rich repeat-containing protein 26 (Homo sapiens) (UniProt Q12791+Q2I0M4). Nature of the experiment: modulators of BK channel variants, profiling panel, selectivity assay, cell-based, U2OS BacMam, thallium flux, beta subunits (AID 1259406).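 Note: initial slope of Thallos dye fluorescence rise after thallium is added; log ratio against the mean of 0.3% DMSO vehicle wells on the same plate.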 The conditions noted are these: F380Y/Slo1WT/gamma1, at 30 µM.
Calcium-activated potassium channel subunit alpha-1 (Homo sapiens) + Leucine-rich repeat-containing protein 26 (Homo sapiens), sequence (Q2I0M4 whole entry, looked up, one chain of several): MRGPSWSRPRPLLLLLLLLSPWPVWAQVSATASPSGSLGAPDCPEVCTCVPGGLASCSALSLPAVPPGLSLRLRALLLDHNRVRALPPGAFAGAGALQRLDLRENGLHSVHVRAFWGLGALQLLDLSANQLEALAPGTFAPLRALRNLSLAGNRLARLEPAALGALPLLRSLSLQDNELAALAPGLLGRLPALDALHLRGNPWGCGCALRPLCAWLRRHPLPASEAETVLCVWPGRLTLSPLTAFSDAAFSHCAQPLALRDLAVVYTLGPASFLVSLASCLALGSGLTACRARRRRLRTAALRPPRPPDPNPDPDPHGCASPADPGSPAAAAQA

As to `Clc1ccc(COC(Cn2ccnc2)c2ccc(Cl)cc2Cl)cc1` (stereo unspecified), the inhibition in experiment [1] is 4.1%. In experiment [2], the fluorescence ratio was 0.94. The log fold change Tl+ flux in the experiment with F380Y/beta1 was -0.0732; with F380Y/beta4, -0.321 (active); in the experiment with R275C/beta4 it was 0.279 (active); with R275C/Slo1WT/beta2 it was -0.0527.

Turning to `CN1C(=O)CCS(=O)(=O)C1c1ccc(Cl)cc1` (stereo unspecified), in experiment [3], the remaining activity is 97.1%. In addition, the result in [4], in experiment [5], in experiment [6], in experiment [7], in experiment [8] and in experiment [9] was inactive. Moreover, the compound was called inactive in experiment [10].

Turning to `O=c1[nH]c2ccccc2n1C1CCN(CCCC(c2ccc(F)cc2)c2ccc(F)cc2)CC1`, the remaining activity in experiment [3] was 106%.

As to `COC(=O)C1=CCCN(C)C1`, the outcome in experiment [7] and in experiment [8] was inactive.

Consider `O=c1[nH]c2ccccc2n1CCCN1CCC(n2c(=O)[nH]c3cc(Cl)ccc32)CC1`, for which the remaining activity in [3] was 103%. For the same compound, the compound was called inactive in [4], in experiment [5], in experiment [6], in experiment [8] and in [10].

On to `CCC1(C2=NCCN2)Cc2ccccc2O1` (stereo unspecified), for which, in experiment [3], the remaining activity was 98.6%.

With `N[C@@H](Cc1ccc(N(CCCl)CCCl)cc1)C(=O)O`, the concentration at half-maximal activity (AC50) in [4] is 4170 nM (active); in [6], 23500 nM (active); in [7] it was 13200 nM (active). In experiment [10], the IC50 is 29500 nM (active).

For the compound `Clc1ccc(CO/N=C(\Cn2ccnc2)c2ccc(Cl)cc2Cl)c(Cl)c1`, the compound was classed as inactive in experiment [11].

Turning to `COc1ccc(C(CN(C)C)C2(O)CCCCC2)cc1` (stereo unspecified), the inhibition in experiment [1] is 1.44%. In experiment [2], the fluorescence ratio was 0.93. Further, in experiment [11], the z-score is 0.57. For the same compound, the call in [5], in experiment [6], in experiment [7] and in [8] was inactive. Moreover, the log fold change Tl+ flux is -0.0404 in the experiment with F380Y/beta1; 0.00869 in the experiment on F380Y/beta4; -0.00535 in experiment [12]; 0.0192 with R275C/beta4; 0.0327 in the experiment with R275C/Slo1WT/beta2.

As for `O=C(CCCN1CCC2(CC1)C(=O)NCN2c1ccccc1)c1ccc(F)cc1`, the remaining activity in experiment [3] was 101%.

For `O=c1[nH]oc2c1CCNC2`, the remaining activity in experiment [3] is 79%.

For `CN(C)[C@@H]1C(=O)C(C(N)=O)=C(O)[C@@]2(O)C(=O)C3=C(O)c4c(O)cccc4[C@@](C)(O)[C@H]3C[C@@H]12`, the outcome in experiment [4], in experiment [5], in [6], in experiment [7], in experiment [8] and in experiment [9] was inactive. Besides, in experiment [10], the call was inactive.

For the compound `CC(NC(C)(C)C)C(=O)c1cccc(Cl)c1` (stereo unspecified), in experiment [1], the inhibition was -3.18% and 3.75%. The fluorescence ratio in experiment [2] was 1. In experiment [11], the z-score was -0.243 and -0.0135. The result in experiment [4], in experiment [5], in experiment [6], in experiment [7], in experiment [8] and in experiment [9] was inactive. For the same compound, the compound was classed as inactive in experiment [10]. The log fold change Tl+ flux was -0.0211 and 0.0228 in the experiment with F380Y/beta1; -0.0339 and 0.00749 in the experiment with F380Y/beta4; -0.0374 and -0.0597 in experiment [12]; -0.00901 and 0.0176 in the experiment with R275C/beta4; -0.0516 and 0.0164 in the experiment on R275C/Slo1WT/beta2.

Take `C[C@@H]1C[C@@H]([C@H](O)CC2CC(=O)NC(=O)C2)C(=O)[C@@H](C)C1`: the figures for the half-maximal activity concentration (AC50) in [4], in experiment [6] and in experiment [7] were 934 nM (active), 743 nM (active) and 469 nM (active), respectively. Moreover, in experiment [8], the compound was called inactive. The concentration for half-maximal inhibition (IC50) in experiment [10] was 934 nM (active).

For the compound `CCC1(c2ccc(N)cc2)CCC(=O)NC1=O` (stereo unspecified), the inhibition in experiment [1] is -2%. Besides, the fluorescence ratio in experiment [2] is 1.04. The compound was classed as inactive in [4], in experiment [5], in experiment [7], in [8], in [9] and in experiment [10]. Besides, the log fold change Tl+ flux is -0.0309 in the experiment with F380Y/beta1; -0.00944 in the experiment with F380Y/beta4; -0.0199 in [12]; 0.0132 in the experiment on R275C/beta4; 0.0134 with R275C/Slo1WT/beta2.

Regarding `CC(C)N(CCC(C(N)=O)(c1ccccc1)c1ccccn1)C(C)C` (stereo unspecified), the inhibition in [1] is -3.53%. The fluorescence ratio in [2] is 1.04. For the same compound, the log fold change Tl+ flux with F380Y/beta1 was 0.0372; in the experiment on F380Y/beta4, 0.017; in [12], 0.0168; in the experiment on R275C/beta4, -0.0304; with R275C/Slo1WT/beta2, 0.00641.

As for `C=C(C)[C@H]1Cc2c(ccc3c2O[C@@H]2COc4cc(OC)c(OC)cc4[C@@H]2C3=O)O1`, the concentration at half-maximal activity (AC50) in experiment [4] was 1320 nM (active); in experiment [9], 1480 nM (active). The compound was called inactive in [5].

Turning to `NCC(O)c1ccc(O)cc1` (stereo unspecified), the remaining activity in [3] is 96.2%.

With `C[C@@H]1CC[C@H]2[C@@H](C)C(=O)O[C@@H]3O[C@@]4(C)CC[C@@H]1[C@]32OO4`, the remaining activity in experiment [3] was 94.3%. Also, the result in experiment [4], in [5], in [6], in experiment [8], in experiment [9] and in experiment [10] was inactive.

For `C=C(C)[C@H]1CN[C@H](C(=O)O)[C@H]1CC(=O)O`, in experiment [3], the remaining activity was 116%.

Consider `N[C@@H]1C[C@H]1c1ccccc1`, for which the remaining activity in experiment [3] is 124%. Also, the compound was called inactive in [4], in experiment [5], in [6], in experiment [7], in [8] and in experiment [9]. Besides, in [10], the compound was called inactive.

`C[C@@H]1O[C@@H](O[C@H]2C[C@@H](O)[C@]3(CO)[C@H]4[C@H](O)C[C@]5(C)[C@@H](C6=CC(=O)OC6)CC[C@]5(O)[C@@H]4CC[C@]3(O)C2)[C@H](O)[C@H](O)[C@H]1O`: the AC50 in experiment [4] was 52.5 nM (active); in experiment [5] it was 13.2 nM (active); in experiment [6], 6.62 nM (active); in experiment [7], 14.8 nM (active); in experiment [8], 29.6 nM (active); in experiment [9], 18.6 nM (active).
